The campaign covered roughly 310,000 compounds. About 2,200 (0.71%) showed an effect of 50% or more. The effect is printed as a negative number. The sample as a whole holds a higher share of strong results than the screen did.

In this experiment the target is human ether-à-go-go-related gene (hERG) potassium channel (human, UniProt Q12809). Nature of the experiment: primary screen, population patch clamp on CHO cells stably expressing hERG; higher = less effect of the substance.
Chain of human ether-à-go-go-related gene (hERG) potassium channel (Q12809 whole entry, looked up): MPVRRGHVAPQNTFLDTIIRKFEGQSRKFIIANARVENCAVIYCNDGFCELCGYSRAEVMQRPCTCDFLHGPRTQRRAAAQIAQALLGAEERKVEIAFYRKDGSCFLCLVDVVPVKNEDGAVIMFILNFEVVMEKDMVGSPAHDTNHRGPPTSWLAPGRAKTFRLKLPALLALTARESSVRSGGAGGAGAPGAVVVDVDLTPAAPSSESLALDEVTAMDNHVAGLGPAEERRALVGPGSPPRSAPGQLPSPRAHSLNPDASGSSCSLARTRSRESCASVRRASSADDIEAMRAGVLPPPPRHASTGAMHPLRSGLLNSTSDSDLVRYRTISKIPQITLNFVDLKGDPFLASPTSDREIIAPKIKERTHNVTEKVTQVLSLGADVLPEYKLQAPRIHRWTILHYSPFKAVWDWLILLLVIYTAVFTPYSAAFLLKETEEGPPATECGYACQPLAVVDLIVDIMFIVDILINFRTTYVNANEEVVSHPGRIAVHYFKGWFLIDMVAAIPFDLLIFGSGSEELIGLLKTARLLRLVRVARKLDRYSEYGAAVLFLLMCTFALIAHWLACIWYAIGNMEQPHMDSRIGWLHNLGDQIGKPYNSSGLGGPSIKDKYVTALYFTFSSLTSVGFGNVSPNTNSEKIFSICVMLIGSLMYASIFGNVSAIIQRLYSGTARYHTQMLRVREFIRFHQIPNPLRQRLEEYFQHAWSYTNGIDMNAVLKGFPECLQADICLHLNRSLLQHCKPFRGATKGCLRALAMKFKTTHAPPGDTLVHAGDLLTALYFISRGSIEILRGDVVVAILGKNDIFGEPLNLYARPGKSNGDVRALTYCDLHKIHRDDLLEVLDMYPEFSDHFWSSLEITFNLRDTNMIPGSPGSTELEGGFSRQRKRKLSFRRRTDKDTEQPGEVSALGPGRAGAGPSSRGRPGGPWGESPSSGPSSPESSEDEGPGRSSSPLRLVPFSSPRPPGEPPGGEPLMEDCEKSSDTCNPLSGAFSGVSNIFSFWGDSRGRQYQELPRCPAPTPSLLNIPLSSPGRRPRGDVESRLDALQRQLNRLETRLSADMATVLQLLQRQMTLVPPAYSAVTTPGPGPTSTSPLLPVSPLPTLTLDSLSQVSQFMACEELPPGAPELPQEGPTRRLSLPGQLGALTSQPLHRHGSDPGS
In the case of `COc1ccccc1/C=C/C(=O)NCC(=O)N/N=C(\CCC(=O)O)c1ccccc1`, the “hERG current change (%, negative = inhibition) at 1uM” value is -2.9%. For `CN1CCN(c2nc(Nc3ccc(O)cc3)nc3ccccc23)CC1.Cl`, the “hERG current change (%, negative = inhibition) at 1uM” value is -1.34%.

As for `Cc1oc(-c2cccc(Cl)c2)nc1CN1CCC(C(=O)NC2CC2)CC1`, the “hERG current change (%, negative = inhibition) at 1uM” value is 14.6%. In the case of `COc1ccc(S(=O)(=O)NCC2CCCN(C(=O)c3cccnc3C)C2)cc1` (stereo not shown), the “hERG current change (%, negative = inhibition) at 1uM” value came out at 14%.

As for `COc1ccc(CCn2c(=N)c(S(=O)(=O)c3ccccc3)cc3c(=O)n4ccccc4nc32)cc1`, the “hERG current change (%, negative = inhibition) at 1uM” value was 10.8%. Then `CN(C)C1=NC[C@H](Cc2ccccc2)N1CCCC1CCCCC1`, with -29.5%. Turning to `O=C(Nc1ccnn1C1CCN(Cc2cccc(O)c2)CC1)C1CCCC1`, the “hERG current change (%, negative = inhibition) at 1uM” value worked out at -14.2%. For `COc1ccc(C2=Nn3c([n+](C)c4ccccc43)SC2)cc1.[Br-]` the value was -13.2%; for `CCCCNC(=O)c1cc2c(=O)n3cccc(C)c3nc2n(Cc2ccccc2)c1=N`, -80.7%. Then `CCOc1ccc(N(CC(=O)NCc2ccccc2)S(=O)(=O)c2ccc(C)cc2)cc1`, with 6.54%; and `Cc1ccc(NC(=O)N2CCCCCC2)cc1`, with 0.321%; and `COc1cc(C2SCCS2)cc(Br)c1Oc1ncccc1[N+](=O)[O-]`, with 10.3%. For `OCC1(CCOc2ccccc2)CCN(Cc2ccncc2)CC1` the value was -0.954%; for `Cc1ccc(Cl)c(OCC(=O)NC2CCN(Cc3ccccc3)CC2)c1`, -93.9%; for `O=C(O)c1ccc(SCc2cnc(Cl)s2)cc1`, -79.6%. Turning to `Cc1ccc(S(=O)(=O)Nc2ccc3c(c2)nc(CCN2CCN(c4ccccn4)CC2)n3C)cc1`, the “hERG current change (%, negative = inhibition) at 1uM” value was -80.7%. Then `CS(=O)(=O)N1CCN(c2ccnc3cc(Cl)ccc23)CC1`, with -81.3%. For `C/C(=N\NC(=O)CN1CCN(Cc2ccccc2)CC1)c1cccs1` the value was -2.13%.

For the molecule `COc1ccccc1C(=O)Nc1nnc(-c2ccco2)s1`, the “hERG current change (%, negative = inhibition) at 1uM” value is on record as 13.9%. Then `CCOc1ccc2[nH]c(=O)c(CN(CCN3CCOCC3)Cc3nnnn3C(C)(C)CC)cc2c1`, with 12.1%. Then `COc1ccc(/C(C)=N/N=C2/NC(=O)CC(C(=O)O)S2)cc1` (stereo not shown), with 5.89%.

`CC(=O)N1CC(C)Sc2ccc(S(=O)(=O)NCc3ccc(Cl)cc3)cc21` (stereo not shown): the “hERG current change (%, negative = inhibition) at 1uM” value turned out to be 1.91%. For `NC(=O)CSc1nc2ccccc2c(=O)n1Cc1ccco1` the value was -15.1%; for `COc1cccc(NC(=O)CNS(=O)(=O)c2ccc3nc(C)sc3c2)c1`, 14.5%. Then `CCOC(=O)C1(CCc2ccccc2)CCN(Cc2c(O)cccc2OC)CC1`, with -28.7%; and `NC(=O)c1ccccc1NC(=O)CN1CCN(Cc2ccc(Cl)cc2Cl)CC1`, with -75.8%; and `Cn1cnnc1SCC(=O)OCN1C(=O)c2ccccc2C1=O`, with 7.64%. `COc1ccc(N2CCN(CCOc3ccc4c(C)cc(=O)oc4c3)CC2)cc1`: the “hERG current change (%, negative = inhibition) at 1uM” value was -37.8%. Consider `Cc1cccn2c(=O)c3cc(C(=O)NCc4ccco4)c(=N)n(C(C)C)c3nc12`, for which the “hERG current change (%, negative = inhibition) at 1uM” value is -84.9%. For `CCCCC(c1nnnn1C1CCCC1)N1CCN(C2CCCCC2)CC1` (stereo not shown) the value was -63.1%; for `CCN(CC)CCSc1nnc2c3ccccc3n(Cc3ccccc3)c2n1`, -73.4%; for `Cc1ccc(OCC(O)Cn2c3ccccc3c3ccccc32)cc1` (stereo not shown), 16.8%.

For `COc1ccc(Cl)cc1N/C(N)=N/c1nc(C)cc(C)n1`, the “hERG current change (%, negative = inhibition) at 1uM” value is listed as -79.1%. Turning to `COc1cc2c(cc1OC)CN(Cc1cc(=O)n3c(-c4ccccc4)csc3n1)CC2`, the “hERG current change (%, negative = inhibition) at 1uM” value worked out at 14.9%.

Turning to `Cl.c1ccc2c(c1)N1CCCN=C1N2CCN1CCCCC1`, the “hERG current change (%, negative = inhibition) at 1uM” value is recorded as -26.2%.

Turning to `CCc1nnc(NC(=O)c2cc(S(=O)(=O)N3CCCCC3)ccc2C)s1`, the “hERG current change (%, negative = inhibition) at 1uM” value was 1.93%.

Regarding `O=C1CS/C(=N/N=C2C3CC4CC(C3)CC2C4)N1`, the “hERG current change (%, negative = inhibition) at 1uM” value is on record as -4.65%. Then `Cc1cc2cc3c(cc2nc1SCC(=O)N1c2ccccc2CC1C)OCO3` (stereo not shown), with 5.76%. Then `CN(C)/C=N/c1cc(=O)[nH]c(=O)n1CC1CC1`, with 17.1%; and `COc1ccc2c(c1)c(=O)c(C(=O)c1ccccc1)cn2Cc1ccccc1`, with -21.1%. Then `c1ccc2c(c1)OCCOCCOCCOCCOCCOc1ccccc1OCCOCCOCCO2`, with -8.98%; and `O=C(Cn1nnc(-c2ccc(Cl)cc2)n1)NC1CCS(=O)(=O)C1` (stereo not shown), with 0.0052%; and `Cc1nc2ccccc2c(=O)n1-c1ccc([N+](=O)[O-])cc1`, with 11.2%.

Consider `COC(=O)c1ccccc1NC(=O)CN1CCC(C)CC1`, for which the “hERG current change (%, negative = inhibition) at 1uM” value is on record as -0.0967%. As for `COc1ccc(NC(=O)NCCN2CCc3ccccc3C2)cc1`, the “hERG current change (%, negative = inhibition) at 1uM” value was -1.55%. For `COc1cc(C(=O)N(CCc2ccccc2)C2=CC3CCC(C2)N3C)cc(OC)c1OC.Cl.O` (stereo not shown), the “hERG current change (%, negative = inhibition) at 1uM” value is on record as -13.5%. For `C=CCn1c(SCC(=O)N2CCCC2)nc2c([nH]c3ccccc32)c1=O` the value was 5.21%; for `N/C(Cc1ccc([N+](=O)[O-])cc1)=N\OC(=O)c1ccc2ccccc2c1`, 4.74%; for `COc1cccc2c1OCC(CN1CCN(Cc3ccccc3F)C(CCO)C1)=C2` (stereo not shown), 12%. Regarding `CCOc1ccc(C(=O)Nc2ccccc2N2CCN(C(=O)c3ccccc3)CC2)cc1[N+](=O)[O-]`, the “hERG current change (%, negative = inhibition) at 1uM” value is -84%. As to `O=c1[nH]ncn1-c1ccccc1C(F)(F)F`, the “hERG current change (%, negative = inhibition) at 1uM” value was 10.3%. On to `COc1ccc(C(=O)NCCN2CCN(C(=O)c3ccc(OC)c(OC)c3)CC2)cc1OC`, for which the “hERG current change (%, negative = inhibition) at 1uM” value was 13.2%. For `Cc1ccc(S(=O)(=O)Nc2ccc3c(c2)nc(CCN2CCCCC2)n3C)cc1` the value was -29.7%; for `Cc1cccn2c(=O)c3cc(C(=O)NCCN4CCOCC4)c(=N)n(CCc4ccccc4)c3nc12`, -71.8%; for `CCCCNC(=O)/C(=C\c1ccc([N+](=O)[O-])o1)NC(=O)c1ccccc1`, -6.47%. As for `CCn1c(CC(=O)Nc2ccccc2)nnc1SCC(=O)NC1CCCC1`, the “hERG current change (%, negative = inhibition) at 1uM” value turned out to be 5.86%. For `c1ccc(CSc2nnc3c(n2)OC(c2ccco2)Nc2ccccc2-3)cc1` (stereo not shown) the value was 14.9%; for `CCN1C2=NCCCN2c2ccccc21.Cl`, 2.9%; for `Cc1ccc(C(=O)N/C(=C\c2ccc(-c3ccc(Br)cc3)o2)C(=O)NC2CCS(=O)(=O)C2)cc1` (stereo not shown), 7.85%.

Take `COc1ccc(CNC(=O)CCCn2nc(C)c3c(C)n(-c4ccc(C)cc4)nc3c2=O)cc1`: the “hERG current change (%, negative = inhibition) at 1uM” value is 6.87%. For `COc1cccc(NC(=O)CCN2CCC(C(N)=O)CC2)c1` the value was 16.9%. For `COCCCNc1nc2c(-c3cccc(C)c3)nnn2c2ccc(Cl)cc12` the value was 13.3%; for `CCOCCn1c(=O)c2c(nc3n2CC(C)CN3Cc2ccccc2)n(C)c1=O` (stereo not shown), -14.4%. Then `COc1cc(C(CCN2CCCCC2)c2c(OC)cc(OC)c3c(-c4ccccc4)cc(=O)oc23)cc(OC)c1OC` (stereo not shown), with -12%; and `O=C(CCNS(=O)(=O)c1cccs1)N1CCN(c2cccc(C(F)(F)F)c2)CC1`, with -2.16%.

In the case of `COc1ccc(C(=O)C2CCCN(Cc3ccc4nonc4c3)C2)cc1F` (stereo not shown), the “hERG current change (%, negative = inhibition) at 1uM” value came out at 3.27%. For `Cc1ccc(C(=O)N/C(=C\c2cccs2)C(=O)N2CCCCCC2)cc1` the value was -19.3%.

Take `Cn1c(=O)cc(OCCCC(=O)Nc2ccc3c(c2)OCCO3)c2ccccc21`: the “hERG current change (%, negative = inhibition) at 1uM” value amounted to 17.2%. Then `CCOCCCNC(=S)Nc1ccc2nc(N3CCOCC3)cc(C)c2c1`, with 9.64%; and `CN1CCN(c2ccc(S(=O)(=O)N3CCCCC3)cc2NC(=O)Cc2c(F)cccc2Cl)CC1`, with -7.39%. Then `CCC(C)(C)c1ccc(OCCCC[n+]2ccccc2)c(C(C)(C)CC)c1.[Br-]`, with -28.5%; and `CCN(c1ccccc1)S(=O)(=O)c1ccc(Cl)c(C(=O)NCC2CCCO2)c1` (stereo not shown), with 2.1%; and `COc1ccccc1Nc1nc(N)nc(CN2CCN(Cc3ccccc3)CC2)n1`, with -76.6%. For `CCN(CC(=O)Nc1ccc(NC(C)=O)cc1)C(=O)c1sc2nc3n(c(=O)c2c1C)CCC3` the value was 10.2%; for `CC(C)Oc1ccc(Cc2n[nH]c(=S)n2Cc2ccccc2)cc1Cl`, 5.04%; for `CC(C)Cn1cc(C(=O)N2CCC3(CC2)OCCO3)c2c3ccccc3n(C)c2c1=O`, -1.15%.

As to `O=C(CCN1CCN(c2ccc(Cl)cc2)CC1)Nc1ccccc1F`, the “hERG current change (%, negative = inhibition) at 1uM” value amounted to 5.25%. For `COC(=O)CN1C(=O)[C@H]2[C@@H](C3CC3)N3C(=O)CN(Cc4ccc(-c5ccccc5)cc4)C(=O)[C@@]3(Cc3ccccc3)[C@H]2C1=O` the value was 15.6%; for `O=C(Nc1cccc2ccccc12)/C(=C\c1cccc([N+](=O)[O-])c1)NC(=O)c1cccs1`, -67.7%; for `Cc1csc2ncnc(NC3CCN(Cc4ccccc4)CC3)c12`, -35.4%. Then `COc1ccc(OC)c(NC(=O)CSc2nc(=O)n(Cc3ccccn3)c3c2CCC3)c1`, with -2.43%; and `O=C(Cc1cccs1)Nc1nnc(SCc2cccc3ccccc23)s1`, with -3.03%.

Values taken from PMC4336329 (PLoS ONE, 2015).
